Measured values published in PubChem BioAssay (Tox21).
“And” between values parts separate entries of the source, which are not always exact repeats. Equal entries are not always repeated. The source made the active and inactive calls. Unless noted, calls come from the whole dose curve; as a rule, active = well fitted curve in the direction sought with a large enough effect in the repeat runs; inconclusive = weak or mixed curves; inactive = no such curve, though single readings can be large; an effect the other way counts as inactive or inconclusive.

Assays:
[1] = qHTS assay to identify small molecule antagonists of the glucocorticoid receptor (GR) signaling pathway - cell viability counter screen (AID 720693); note: nearly all actives have a fitted effect of over 55% in size; note: potency is the fitted concentration of half-maximal effect
[2] = qHTS assay for identifying genotoxic compounds that show differential cytotoxicity against isogenic chicken DT40 cell lines with known DNA damage response pathways - Rad54/Ku70 mutant cell line (AID 743015); note: nearly all actives have a fitted effect of over 60% in size; note: potency is the fitted concentration of half-maximal effect
[3] = qHTS assay to identify small molecule antagonists of the androgen receptor (AR) signaling pathway - cell viability counter screen (AID 743033; note: nearly all actives have a fitted effect of over 45% in size; note: potency is the fitted concentration of half-maximal effect)
[4] = qHTS assay to identify small molecule antagonists of the androgen receptor (AR) signaling pathway using the MDA cell line - cell viability counter screen (AID 743041; note: nearly all actives have a fitted effect of over 45% in size; note: potency is the fitted concentration of half-maximal effect)
Method in brief: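 Cells were plated at 3,000 per well and left 5 h. Compounds in DMSO were then pinned in, followed by R1881. After 16 h at 37C, CellTiter-Fluor fluorescence gave viability.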

[5] = qHTS assay to identify small molecule antagonists of the thyroid receptor (TR) signaling pathway - cell viability counter screen (AID 743064); note: nearly all actives have a fitted effect of over 50% in size; note: potency is the fitted concentration of half-maximal effect
Method in brief: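 In-well cytotoxicity read by CellTiter-Fluor (30 min, 37 C) following 23.5 h exposure of GH3 cells bearing a TRE-luciferase sensor. Compounds were added alongside 1 nM (final) T3 to drive TR transactivation.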

[6] = qHTS assay to identify small molecule antagonists of the thyroid receptor (TR) signaling pathway (AID 743065); note: nearly all actives have a fitted effect of over 55% in size; note: potency is the fitted concentration of half-maximal effect
Method in brief: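 Antagonism measured as loss of luciferase signal in GH3 cells stably carrying a TRE-luciferase reporter, co-treated with compound and T3 (1 nM final) for 23.5 h at 37 C. Viability was read in the same well by CellTiter-Fluor.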

[7] = system: thyroid hormone receptor (rat, GH3 cells); assay: qHTS assay to identify small molecule agonists of the thyroid receptor (TR) signaling pathway (AID 743066; calls by dose curve)
[8] = qHTS assay to identify small molecule antagonists of the estrogen receptor alpha (ER-alpha) signaling pathway - cell viability counter screen (AID 743074; calls by dose curve;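 note: HEK293 cells carrying ER-alpha-UAS-bla reporter stimulated with 17beta-estradiol; nearly all actives have a fitted effect of over 45% in size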; note: potency is the fitted concentration of half-maximal effect)
[9] = target: Estrogen receptor (Homo sapiens) (UniProt P03372); assay: qHTS assay to identify small molecule agonists of the estrogen receptor alpha (ER-alpha) signaling pathway (AID 743075; calls by dose curve;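 note: HEK293 GripTite cells with ER-alpha and UAS-driven beta-lactamase reporter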)
[10] = target: Estrogen receptor (Homo sapiens) (UniProt P03372); assay: qHTS assay to identify small molecule agonists of the estrogen receptor alpha (ER-alpha) signaling pathway using the BG1 cell line (AID 743079); note: nearly all actives have a fitted effect of over 20% in size; note: potency is the fitted concentration of half-maximal effect
[11] = qHTS assay to identify small molecule antagonists of the estrogen receptor alpha (ER-alpha) signaling pathway using the BG1 cell line (AID 743080; calls by dose curve;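 note: BG1 cells stimulated with 17beta-estradiol alongside compound; series mostly up to about 70 µM; nearly all actives have a fitted effect of over 25% in size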)
Method in brief: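 Luciferase inhibition measured with ONE-Glo after 30 min at RT in BG1Luc4E2 cells given test compounds and 17beta-estradiol for 21.5 h at 37 C; CellTiter-Fluor viability read in the same wells beforehand.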

[12] = qHTS assay to identify small molecule antagonists of the estrogen receptor alpha (ER-alpha) signaling pathway using the BG1 cell line - cell viability counter screen (AID 743081);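 note: compound given together with 17beta-estradiol as the ER stimulus; nearly all actives have a fitted effect of over 45% in size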; note: potency is the fitted concentration of half-maximal effect
Aromatase (Homo sapiens) = Aromatase (Homo sapiens) (UniProt P11511); assay: qHTS assay to identify aromatase inhibitors (AID 743083); note: nearly all actives have a fitted effect of over 55% in size; note: potency is the fitted concentration of half-maximal effect
[13] = qHTS assay to identify aromatase inhibitors - cell viability counter screen (AID 743084);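 note: cells stimulated with testosterone during compound exposure; nearly all actives have a fitted effect of over 55% in size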; note: potency is the fitted concentration of half-maximal effect
[14] = qHTS assay for identifying genotoxic compounds that show differential cytotoxicity against isogenic chicken DT40 cell lines with known DNA damage response pathways - wild type cell line (AID 743012); note: potency is the fitted concentration of half-maximal effect; nearly all actives have a fitted effect of over 60% in size
Method in brief: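 Wild type DT40, 300 cells/well, ~0.5 h settle at 37 C/5% CO2; compounds in DMSO added by pintool; 40 h at 37 C/5% CO2; CellTiter-Glo, 30 min RT; luminescence.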

[15] = qHTS assay for identifying genotoxic compounds that show differential cytotoxicity against isogenic chicken DT40 cell lines with known DNA damage response pathways - Rev3 mutant cell line (AID 743014); note: nearly all actives have a fitted effect of over 55% in size; note: potency is the fitted concentration of half-maximal effect
[16] = target: Androgen receptor (Homo sapiens) (UniProt P10275); assay: qHTS assay to identify small molecule agonists of the androgen receptor (AR) signaling pathway (AID 743036; active = well fitted activation curve with a large enough effect in the signal ratio in the repeat runs, with a control signal flat, not every such curve was filed as active; inconclusive = weak or mixed curves, or effect the other way; inactive = no such curve, though single readings can be large or run the other way; the % refers to the signal ratio)
Method in brief: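 Activation was read as beta-lactamase FRET signal from LiveBLAzer B/G substrate, added for 2 h at room temperature. Before that, GeneBLAzer AR-UAS-bla GripTite (HEK293) cells had 16 h compound exposure at 37C.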

[17] = target: Androgen receptor (Homo sapiens) (UniProt P10275); assay: qHTS assay to identify small molecule antagonists of the androgen receptor (AR) signaling pathway using the MDA cell line (AID 743042; note: nearly all actives have a fitted effect of over 55% in size; note: potency is the fitted concentration of half-maximal effect)
Method in brief: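 Antagonist mode: compounds plus R1881 agonist added to MDA-kb2 AR-luc cells, incubated 16 h at 37C. Luciferase reporter luminescence quantified, with multiplexed CellTiter-Fluor readout for cell viability.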

[18] = target: Estrogen receptor (Homo sapiens) (UniProt P03372); assay: qHTS assay to identify small molecule antagonists of the estrogen receptor alpha (ER-alpha) signaling pathway (AID 743069; active = well fitted curve in the direction sought with a large enough effect in the signal ratio in the repeat runs, not every such curve was filed as active; inconclusive = weak or mixed curves, or effect the other way; inactive = no such curve, though single readings can be large or run the other way; the % refers to the signal ratio; note: potency is the fitted concentration of half-maximal effect)
Method in brief: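 ER-alpha-UAS-bla GripTite HEK293 line; 2% charcoal-stripped FBS overnight; plated, 4 hr 37C/5% CO2; cpd in DMSO + 17beta-estradiol, 18 hr 37C; LiveBLAzer B/G FRET substrate 2 hr RT; fluorescence intensity.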

[19] = target: Androgen receptor (Homo sapiens) (UniProt P10275); assay: qHTS assay to identify small molecule agonists of the androgen receptor (AR) signaling pathway using the MDA cell line (AID 743040; note: nearly all actives have a fitted effect of over 20% in size)
Method in brief: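 Cells plated, 5 h at 37C/0% CO2; compound or DMSO pinned; 16 h at 37C; ONE-Glo added; luminescence measured after 30 min at room temperature. Reporter line: MDA-kb2 with MMTV-luciferase responsive to AR and GR.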

Measured: Potency

Chain of Aromatase (Homo sapiens) (P11511 whole entry, looked up): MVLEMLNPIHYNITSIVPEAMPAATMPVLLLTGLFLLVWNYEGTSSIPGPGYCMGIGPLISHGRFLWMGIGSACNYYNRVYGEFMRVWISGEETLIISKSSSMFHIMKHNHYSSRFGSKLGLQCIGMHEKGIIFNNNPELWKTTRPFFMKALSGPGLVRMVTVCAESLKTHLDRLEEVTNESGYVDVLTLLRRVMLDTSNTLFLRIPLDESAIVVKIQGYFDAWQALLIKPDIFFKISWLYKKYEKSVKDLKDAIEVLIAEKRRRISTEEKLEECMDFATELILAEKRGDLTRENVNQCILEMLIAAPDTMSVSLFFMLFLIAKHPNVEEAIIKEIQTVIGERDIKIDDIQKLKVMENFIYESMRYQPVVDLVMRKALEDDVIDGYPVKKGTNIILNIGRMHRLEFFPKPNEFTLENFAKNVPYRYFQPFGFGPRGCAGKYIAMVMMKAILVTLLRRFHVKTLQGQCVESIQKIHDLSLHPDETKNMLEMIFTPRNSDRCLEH
Chain of Estrogen receptor (Homo sapiens) (P03372 whole entry, looked up): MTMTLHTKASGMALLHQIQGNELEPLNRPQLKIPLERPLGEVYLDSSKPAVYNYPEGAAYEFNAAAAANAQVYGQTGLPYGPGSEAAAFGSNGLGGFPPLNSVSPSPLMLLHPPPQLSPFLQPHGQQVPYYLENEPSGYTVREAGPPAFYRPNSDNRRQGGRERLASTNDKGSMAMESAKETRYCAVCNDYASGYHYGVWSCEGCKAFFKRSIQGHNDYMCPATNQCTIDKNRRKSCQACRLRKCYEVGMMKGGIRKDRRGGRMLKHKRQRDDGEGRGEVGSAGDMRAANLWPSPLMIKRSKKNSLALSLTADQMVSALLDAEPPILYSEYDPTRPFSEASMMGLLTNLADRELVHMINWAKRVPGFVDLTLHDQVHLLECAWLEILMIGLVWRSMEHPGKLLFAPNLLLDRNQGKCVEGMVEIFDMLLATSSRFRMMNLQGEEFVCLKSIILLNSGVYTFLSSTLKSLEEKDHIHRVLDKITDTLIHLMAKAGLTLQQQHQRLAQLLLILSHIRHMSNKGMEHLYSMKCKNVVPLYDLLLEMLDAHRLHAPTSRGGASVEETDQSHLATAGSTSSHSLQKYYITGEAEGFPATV
Chain of Androgen receptor (Homo sapiens) (P10275 whole entry, looked up): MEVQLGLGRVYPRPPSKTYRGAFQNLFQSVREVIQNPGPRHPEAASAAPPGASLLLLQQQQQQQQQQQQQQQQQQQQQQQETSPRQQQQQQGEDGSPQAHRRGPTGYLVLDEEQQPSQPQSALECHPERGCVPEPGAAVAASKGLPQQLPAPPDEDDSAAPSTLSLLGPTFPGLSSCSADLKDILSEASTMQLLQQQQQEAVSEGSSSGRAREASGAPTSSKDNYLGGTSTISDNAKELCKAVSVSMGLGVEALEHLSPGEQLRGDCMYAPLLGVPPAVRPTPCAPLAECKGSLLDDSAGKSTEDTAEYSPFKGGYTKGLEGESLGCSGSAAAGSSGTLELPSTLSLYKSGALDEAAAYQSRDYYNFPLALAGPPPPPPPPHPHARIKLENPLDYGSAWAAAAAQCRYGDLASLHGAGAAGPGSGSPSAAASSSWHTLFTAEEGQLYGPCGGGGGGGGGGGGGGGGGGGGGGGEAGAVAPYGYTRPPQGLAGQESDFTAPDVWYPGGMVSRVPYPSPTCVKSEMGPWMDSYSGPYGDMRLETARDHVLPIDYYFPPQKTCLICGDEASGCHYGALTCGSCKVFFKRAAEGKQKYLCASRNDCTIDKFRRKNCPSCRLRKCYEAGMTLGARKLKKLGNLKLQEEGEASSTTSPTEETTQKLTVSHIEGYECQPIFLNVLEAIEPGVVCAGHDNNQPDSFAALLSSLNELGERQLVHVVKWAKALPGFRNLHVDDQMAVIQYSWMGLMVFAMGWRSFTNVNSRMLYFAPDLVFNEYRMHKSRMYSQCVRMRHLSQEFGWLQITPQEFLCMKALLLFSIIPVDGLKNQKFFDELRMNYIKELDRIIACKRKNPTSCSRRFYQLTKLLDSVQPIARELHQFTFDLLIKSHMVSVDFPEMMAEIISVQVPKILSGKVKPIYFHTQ

CCOC(=O)Cc1cccc2ccccc12
inactive: [1] | [2] | [3] | [4] | [5] | [6] | [7] | [8] | [9] | [10] | [11] | [12] | Aromatase (Homo sapiens) | [13]

CC(C)C[C@H]1C(=O)N2CCC[C@H]2[C@]2(O)O[C@](NC(=O)[C@@H]3C=C4c5cccc6[nH]c(Br)c(c56)C[C@H]4N(C)C3)(C(C)C)C(=O)N12
active: [14] 5.31 µM and 11.6 µM | [15] 10.6 µM and 7.34 µM | [2] 7.5 µM and 10.4 µM | [6] 13.3 µM and 16.4 µM
inactive: [3] | [4] | [7] | [8] | [12] | [13]

Cc1ccc(N=Nc2c(O)c(C(=O)O)cc3ccccc23)c(S(=O)(=O)O)c1
inactive: [1] | [3] | [7] | [8] | Aromatase (Homo sapiens)
active: [2] 13.3 µM | [5] 26.5 µM | [12] 16.7 µM | [13] 6.65 µM

COc1cc(C(=O)OCCCN2CCCN(CCCOC(=O)c3cc(OC)c(OC)c(OC)c3)CC2)cc(OC)c1OC
active: [15] 15 µM | [5] 8.41 µM | [6] 13.3 µM | [12] 9.44 µM | [13] 8.41 µM
inactive: [1] | [16] | [4] | [17] | [9] | Aromatase (Homo sapiens)

OC(C#CCN1CCCC1)(c1ccccc1)c1ccccc1
active: [2] 26.6 µM
inactive: [1] | [3] | [4] | [7] | [8] | Aromatase (Homo sapiens) | [13]

O=C(Nc1ccc(S(=O)(=O)N2CCOCC2)cc1)c1cc(Cl)ccc1NS(=O)(=O)c1ccc(Cl)s1
inactive: [3] | [4] | [9] | [10] | [11] | [12] | Aromatase (Homo sapiens) | [13]
active: [1] 16.9 µM | [6] 18.8 µM

CCC(CC)Nc1ccc(C)c(C)c1
inactive: [1] | [3] | [4] | [5] | [7] | [18] | [8] | [9] | [10] | [11] | [12] | Aromatase (Homo sapiens) | [13]

CCCCCCCCCCCCCCCCCCOS(=O)(=O)O
active: [6] 48.6 µM
inactive: [3] | [4] | [7] | [8] | [9] | [10] | [11] | [12]

CN1CCC(=C2c3ccccc3Sc3ccccc32)CC1
active: [14] 5.31 µM | [15] 5.96 µM | [3] 23.9 µM | [17] 29.8 µM | [5] 5.96 µM | [6] 8.41 µM
inactive: [16] | [10]

C=C1C(=C/C=C2\CCC[C@]3(C)[C@@H]([C@H](C)/C=C/[C@@H](O)C4CC4)CC[C@@H]23)C[C@@H](O)C[C@@H]1O
active: [14] 11.9 µM | [15] 11.9 µM | [2] 13.3 µM | [17] 26.6 µM | [6] 26.6 µM | [18] 21.3 µM [inconclusive]
inactive: [3] | [16] | [8] | [9] | [10] | [12] | Aromatase (Homo sapiens) | [13]

O=[N+]([O-])c1ccc2[nH]ncc2c1
inactive: [1] | [2] | [3] | [4] | [5] | [6] | [7] | [18] | [8] | [9] | [10] | [11] | [12] | Aromatase (Homo sapiens) | [13]

C[N+](C)(C)CCOC(=O)CCC(=O)OCC[N+](C)(C)C
inactive: [15] | [3] | [4] | [5] | [6] | [7] | [8] | [9] | [10] | [11] | [12] | Aromatase (Homo sapiens) | [13]

CC(=O)c1ccc2c(c1)N(CCCN(C)C)c1ccccc1S2
active: [5] 10.1 µM | [6] 10.1 µM
inactive: [1] | [3] | [4] | [18] | [8] | [9] | [10] | [11] | [12] | [13]

CC(C)(O)c1ccc(CNC(=O)c2cccnc2Oc2ccc(F)cc2)cc1
inactive: [1] | [5] | [6] | [7] | [8] | [12]

O=S(c1cc(Cl)cc(Cl)c1O)c1cc(Cl)cc(Cl)c1O
inactive: [3] | [19] | [4] | [17] | [7] | [8] | [9] | [10] | [11] | [12] | Aromatase (Homo sapiens)

CC(=O)c1cccc([N+](=O)[O-])c1
inactive: [1] | [3] | [5] | [6] | [7] | [18] | [8] | [9] | [10] | [11] | [12] | Aromatase (Homo sapiens) | [13]

COc1cc(Cl)c(OC)cc1N
inactive: [1] | [3] | [4] | [5] | [12] | Aromatase (Homo sapiens) | [13]

CCCCCCCCCCCC(=O)OC[C@@H](O)[C@H]1OC[C@H](OCCO)[C@H]1OCCO
inactive: [1] | [4] | [5] | [6] | [7] | [8] | [9] | [10] | [12] | [13]
active: [15] 53.2 µM

CCCCCCCCCCCCN1CCCCCC1=O
active: [8] 43.6 µM
inactive: [1] | [3] | [4] | [5] | [7] | [12] | [13]

CCN(CC)c1ccc2c(-c3ccccc3C(=O)O)c3ccc(=[N+](CC)CC)cc-3oc2c1
inactive: [1] | [8] | [9] | [11]
active: [15] 8.63 µM | [4] 24.3 µM | [5] 5.45 µM | [12] 9.69 µM | [13] 8.63 µM

c1ccc(C(O[C@H]2CCCN(CCc3ccc4c(c3)OCO4)C2)c2ccccc2)cc1
inactive: [3] | [4] | [8] | [9] | [10] | [11] | [12] | [13]
active: [14] 23.7 µM | [15] 29.8 µM | [2] 29.8 µM | [5] 29.8 µM | [6] 26.6 µM

O=C(c1ccc(F)cc1)C1CCN(CCn2c(=S)[nH]c3ccccc3c2=O)CC1
active: [14] 18.8 µM
inactive: [3] | [4] | [17] | [5] | [6] | [7] | [8] | [12] | Aromatase (Homo sapiens) | [13]

COc1ccnc(CS(=O)c2nc3ccc(OC(F)F)cc3[nH]2)c1OC (stereo not drawn)
inactive: [1] | [3] | [4] | [5] | [7] | [8] | [9] | [11] | [12] | Aromatase (Homo sapiens) | [13]

CCc1cc(C2=C(C(=O)O)N(c3ccccc3C(F)(F)F)S(=O)(=O)c3ccccc32)cc2c1OCO2
active: [5] 2.41 µM
inactive: [1] | [3] | [4] | [6] | [7] | [8]

CCOCC(O)COc1ccc(NC(=O)CC[S+](C)C)cc1 (stereo not drawn)
inactive: [1] | [2] | [3] | [4] | [5] | [6] | [7] | [18] | [8] | [9] | [10] | [11] | [12] | Aromatase (Homo sapiens) | [13]

CCC(C)(C)CC
inactive: [1] | [6] | [7] | [8] | [12]

c1cc(CCCc2ccncc2)ccn1
inactive: [1] | [3] | [4] | [5] | [6] | [7] | [18] | [8] | [9] | [10] | [11] | [12] | [13]
active: Aromatase (Homo sapiens) 13.7 µM

O=C(OCCCCCCOC(=O)c1ccccc1)c1ccccc1
inactive: [1] | [4] | [5] | [6] | [7] | [8] | [9] | [11] | [12] | Aromatase (Homo sapiens) | [13]
active: [15] 61.1 µM | [10] 43.3 µM

CCC(=O)O[C@]1(C(=O)CCl)[C@@H](C)C[C@H]2[C@@H]3CCC4=CC(=O)C=C[C@]4(C)[C@@]3(F)[C@@H](O)C[C@@]21C
inactive: [17] | [5] | [6] | [7] | [18] | [8] | [9] | [10] | [12] | Aromatase (Homo sapiens) | [13]
active: [15] 2.37 µM | [2] 29.8 µM

O=C(CS)Nc1ccccc1
active: [14] 11.9 µM | [15] 21.1 µM | [2] 18.8 µM | [10] 21.1 µM
inactive: [7] | [8] | [9] | [11] | Aromatase (Homo sapiens) | [13]
